# Rows were chosen to be rich in hits. Some 1.7% of all compounds tested hit in one or more screens of this group.
# PrP 5UTR inh – inhibition of PrP 5' UTR reporter expression; cell-based PrP 5' UTR mRNA reporter, plate reader; inhibition, % (test concentration not listed); actives 0.35% (n = 340,000); AID 488862, 2010; in the data active means inhibition above about 52%; further: 0 = median of the neutral control wells
# Yp Topo-I inh – Yersinia pestis topoisomerase I inhibitors, primary screen, biochemical, cleavage product accumulation, plate reader, single point; DNA topoisomerase I (Yersinia pestis CO92); Y. pestis Topo-I cleavage product accumulation; activity, % at 10 µM; actives 0.064% (n = 360,000); AID 504884, 2011; in the data active means activity above about 50%, passing the limit was not always enough
# PfHsp40 yeast – rescue of yeast from PfHsp40 toxicity, primary screen, S. cerevisiae, ATP luminescence. S. cerevisiae expressing PfHsp40, growth rescue. growth rescue, % at 12.5 µM. actives 0.68% (n = 340,000); in the data active means growth rescue above about 28%, passing the limit was not always enough;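 further: yeast W303a lacking pdr1 and pdr3 grown in galactose medium; growth measured after three days at 30 °C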
# BJeLR viability – MLPCN primary cell-based screen for lethality selective to Ras in HRASV12 cells. BJeLR (HRASV12) viability, CellTiter-Glo ATP luminescence, 48 h. inhibition, % (test concentration not listed). actives 0.17% (n = 300,000). AID 1554, 2009; in the data active means inhibition above about 50%
# SSB-PriA inh – inhibitors of Klebsiella pneumoniae PriA binding to SSB C-terminal tail, primary screen, biochemical, AlphaScreen; PriA–SSB C-terminal tail interaction (Klebsiella pneumoniae); AlphaScreen SSBct-PriA binding, biotinylated peptide; inhibition, % at 33 µM; actives 0.6% (n = 430,000); in the data active means inhibition mostly above about 37%, no sharp cut-off; inactive means mostly below about 20%;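 further: plate controls were negative control peptide for no effect and reference peptide for full effect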
# PrPC surface inh – inhibitors of human cell surface prion protein PrPC, primary screen, cell-based, TR-FRET | TR-FRET read-out | inhibition, % at 13.8 µM | actives 0.43% (n = 370,000); in the data active means inhibition above about 24%; further: 0% = median of the test wells and 100% = reference compound wells
# Numbers without * were called inactive; · = not tested or not shown; + = active, no number; ! = repeats disagree.
SMILES,PrP 5UTR inh,Yp Topo-I inh,PfHsp40 yeast,BJeLR viability,SSB-PriA inh,PrPC surface inh
CCOC(=O)C1(Cc2ccccc2C)CCCN(C(=O)c2ccoc2)C1 (stereo not drawn),-8,1,-2,5,41*,5
COc1ccc(N2CCN(CCNC(=O)Cc3ccc(F)cc3)CC2)cc1,·,·,·,·,-3,·
CCN(CC)S(=O)(=O)c1cccc(C(=O)NCC(c2ccccc2)N(C)C)c1 (stereo not drawn),0,17,97*,20,0,-10
CN1CCN(c2ccc(C(=O)c3ccc(Br)cc3)cc2[N+](=O)[O-])CC1,-3,6,0,11,43*,-14
Cc1[nH]n(-c2ccccc2)c(=O)c1/C=N/NC(=O)c1ccc(O)cc1O,5,-2,52*,-4,·,·
Cn1cccc1[C@@H](O)CCNC(=O)c1cc2ccccc2s1,·,·,·,·,9,·
CCc1ccc(NC(=O)[C@H](Cc2c[nH]c3ccccc23)NC(=O)[C@@H]2Cc3ccccc3CN2)cc1,-1,-9,1,59*,13,0
CCOC(=O)CSc1nc(C)c2ccccc2n1,-35,-8,0,-7,-16,20
COc1ccccc1-c1nc2ccccc2c(=O)n1O,-13,-3,0,3,-8,-1
CCCC(=O)Nc1nc(C)c(-c2csc(Nc3cc(OC)ccc3OC)n2)s1,-6,-14,-1,6,17,2
NC(=S)N/N=C(\c1ccccc1)c1ccccn1,·,·,·,·,+,·
Cc1ccc2c(c1)[C@@H](O)CCCS2(=O)=O,·,·,·,·,-19,·
Cc1noc(C)c1C(=O)NCC(C)(O)c1cc2ccccc2o1 (stereo not drawn),·,·,·,·,-4,·
CCCC(=O)N1CC(=O)Nc2ccc(Br)cc2C1c1ccc(F)cc1 (stereo not drawn),2,2,2,-11,-6,-3
O=C(CN1CCN(c2nccn2-c2cccc(Cl)c2)CC1)NCc1ccc(F)cc1,·,·,·,·,18,·
CC1CCCCC1=NNC(=S)NCCc1ccccc1 (stereo not drawn),·,·,·,·,44*,·
COC(=O)/C=C/c1ccccc1S(=O)(=O)N(Cc1ccccc1)Cc1ccco1,-22,57*,0,18,-15,4
Cc1ccc(C(=O)/C=C/c2ccccc2[N+](=O)[O-])cc1,-43,7,2,-3,6,-1
Cn1cc(C(=O)OCC(=O)NC2(C#N)CCCC2)c2ccccc21,-18,-1,66*,·,3,-4
Cc1ccccc1N1C(=O)CC(N(O)c2ccccc2)C1=O (stereo not drawn),-18,6,-1,-3,10,2
CN(C(=O)c1cccc(COc2ccc(Cl)cc2Cl)c1)c1ccccc1,-48,51*,6,-11,-42,0
O=[N+]([O-])c1ccc(OCCCn2cncn2)cc1,9,1,51*,-2,-8,-6
CCOc1ccc(C(Nc2cccnc2)c2cc(Cl)c3cccnc3c2O)cc1 (stereo not drawn),-5,-1,92*,·,34,-5
Fc1ccc(-n2c(-c3cc(C4CC4)[nH]n3)n[nH]c2=S)cc1Cl,-14,18,-2,-4,-4,7
COC(=O)c1[nH]c2cccc(OC)c2c1NC(=O)CCN1CCSCC1,-11,-11,0,12,-2,-4
SMILES,PrP 5UTR inh,Yp Topo-I inh,PfHsp40 yeast,BJeLR viability,SSB-PriA inh,PrPC surface inh
Cc1ccccc1NC(=O)N1CCCSC[C@@H]1CN1CCOCC1,·,·,·,·,-4,·
NC(=O)CSc1cccc2cccnc12,·,·,·,·,64*,·
CSC1=N/C(=C\c2ccccc2)C(=O)N1C,-13,3,40*,-12,-9,0
Cc1cccc(C)c1N=Nc1c(C)cc(O)cc1C,-8,-9,782*,24,61,1
O=c1c2cn[nH]c2[nH]c(=S)n1-c1ccccc1,-8,-3,0,0,-2,-3
Cc1nnc(NC(=O)c2cccc(F)c2)s1,-15,-3,1,-1,8,0
COc1ccc2c(c1)C(=NN)c1cc(OC)ccc1-2,-35,-12,0,-9,47*,-13
CCCc1noc2c1C(=NO)CC(c1ccccc1)C2 (stereo not drawn),·,·,·,·,-14,·
Cn1c(C(C#N)=C(O)c2cccc(N3C(=O)CCC3=O)c2)nc2ccccc21,·,·,·,·,-9,·
COc1ccc2nc(N3C(=O)CNC3=S)sc2c1,-56,-7,32*,2,-5,3
c1ccc(COc2ccc(OCCOCCn3cncn3)cc2)cc1,-53,10,0,8,-10,1
CC(C)(C)NC(=O)C(=O)Nc1nc(-c2ccccn2)cs1,·,·,·,·,101*,·
CC(C)CC(=O)/C(=C\c1ccc(Cl)cc1Cl)n1cncn1,-18,-2,125*,16,-9,·
O=C(Cn1nc(-c2ccco2)n(C2CC2)c1=O)Nc1ccc(OC(F)(F)F)cc1,·,·,·,·,-3,·
COc1cccc(C(=O)Nc2ccc(Nc3ccc(-n4cccn4)nn3)cc2)c1OC,·,·,·,·,70*,·
Cc1ccc(-n2c(C)cc(C=NNC(N)=S)c2C)cc1,·,·,·,·,23,·
O=C(Cc1ccc([N+](=O)[O-])cc1)NN=Cc1ccc([N+](=O)[O-])o1,·,·,·,·,-4,·
O=C(Nc1nccs1)c1ccc(=O)n(Cc2ccc(F)cc2)n1,·,·,·,·,-12,·
CSc1nc(N)c(NC(=O)c2ccccc2)c(=O)[nH]1,·,·,·,·,15,·
O=C(Cc1ccc([N+](=O)[O-])cc1)N/N=C/c1ccc([N+](=O)[O-])o1,-15,0,0,55*,-1,-37
Cc1ccc(C(=O)ON=Cc2ccc(N3CCOCC3)c([N+](=O)[O-])c2)cc1,·,·,·,·,15,·
NC(=O)C1CCN(C(=O)c2cc(-c3ccc(Cl)cc3)nc3ccccc23)CC1,-20,25,-1,·,4,-10
CCOC(=O)CNC(=O)CSc1nnc(-c2ccccc2)c2sc(C)nc12,·,·,·,·,-9,·
O=C(COC(=O)c1ccc(Cl)nc1)Nc1cc(S(=O)(=O)N2CCCCC2)ccc1Cl,-1,17,173*,-1,-5,7
O=c1c2cc(Br)ccc2nc(-c2ccccc2)n1O,-14,6,128*,-2,-10,7
SMILES,PrP 5UTR inh,Yp Topo-I inh,PfHsp40 yeast,BJeLR viability,SSB-PriA inh,PrPC surface inh
O=C(CCN1CCOCC1)N/N=C/c1cc(Br)cc(Br)c1O,-10,-4,40*,7,·,6
CCOC(=O)c1cnc(-n2[nH]c(C)cc2=O)[nH]c1=O,-11,-2,10,0,93*,4
CC1Oc2cc3oc4c(O)c(O)ccc4c(=O)c3c(O)c2C1(C)C (stereo not drawn),-43,-16,335*,32,18,·
CCCC1CC(C)(c2csc(Nc3ccc(OCC)cc3)n2)OC1=O (stereo not drawn),-13,-7,50*,6,-6,9
c1ccc(-c2ccccc2-c2nc(-c3ccncc3)no2)cc1,7,20,32*,0,-7,-7
O=C(Nc1nc(-c2ccccn2)cs1)c1ccc2c(c1)CCCC2,·,·,·,·,54,·

# Screening results (PubChem)
